# From PubChem BioAssay AID2551 (National Center for Advancing Translational Sciences (NCATS), 2010)
# Where “and” joins values, the source holds several entries; their conditions need not be identical. Identical values can stand only once. The whole screen tested about 310,000 compounds, of which about 17,000 (5.5%) were called active. Not shown: some 11% with an inconclusive outcome. Calls come from the whole dose curve; as a rule, active = well fitted inhibition curve with a large enough effect; inconclusive = small, poorly fitted or top-dose-only effect, or effect the other way; inactive = no such curve, though single readings can be large or run the other way. The list comes from a sample in which actives are over-represented; it also holds similar structures and randomly drawn compounds. Entries that show only a call come without a potency. More than one record can exist for a structure, and the calls need not agree.
# Target: Nuclear receptor ROR-gamma (Mus musculus) (UniProt P51450)
# Test: qHTS for inhibitors of ROR gamma transcriptional activity; note: nearly all actives have a fitted effect of over 60% in size
# Settings: Drosophila S2 Gal4-RORgamma UAS-luciferase reporter, 20 h; series mostly up to 53.6 µM
# Source text: NIH Molecular Libraries Probe Production Network [MLPCN] NIH Chemical Genomics Center [NCGC] MLPCN Grant: R03 DA026211-01 Assay Provider: Dan Littman, New York University Assay Overview: The retinoic acid-related orphan receptor (ROR) gamma is a transcription factor that has a central role in the differentiation of Th17 cells, a subset of T helper cells that secrete the inflammatory cytokines IL-17, IL-17F, and IL-22. Th17 cells have been implicated in graft versus host disease, autoimmune disease and asthma. ROR gamma is induced in naive T helper cells in the presence of TGF-beta combined with IL-6, IL-21, or IL-23, and thereafter directs the expression of the Th17 lineage cytokines. To study the mechanism of action of ROR gamma, an insect cell-based assay was screened. This Drosophila Schneider cell line was stably transfected with two vectors: a gene expressing a fusion of the Gal4 DNA binding domain and ROR gamma transactivation domain under the control of the metallothionine promoter and a Photinus luciferase reporter regulated by the Gal4 binding site enhancer, UAS. […] Small molecule inhibitors of ROR gamma activity are detected by a decrease in luciferase reporter activity.
# Assay Protocol Summary: For screening, 600 cells in 4 uL/well were dispensed into white solid 1536-well plates (Grenier) using a solenoid-based dispenser. Following transfer of 23 nL compound or DMSO vehicle by a pin tool, the plates were incubated 1 hr at ambient temperature, and 1 uL/well copper sulfate (700 uM final concentration) was added. The plates were centrifuged 15 s at 1000 RPM and incubated 20 hr at ambient temperature. After addition of 1.5 uL Photinus luciferase detection reagent, the plates were incubated 10 min at ambient temperature and then read by an ViewLux (Perkin Elmer) to detect luminescence. Keywords: NIH Roadmap, MLPCN, MLI, MLSMR, qHTS, NCGC, qHTS, nuclear hormone receptor, retinoic acid-related orphan receptor, ROR gamma
# Potency is the fitted concentration of half-maximal effect.
# Sequence of Nuclear receptor ROR-gamma (Mus musculus) (P51450 whole entry, looked up): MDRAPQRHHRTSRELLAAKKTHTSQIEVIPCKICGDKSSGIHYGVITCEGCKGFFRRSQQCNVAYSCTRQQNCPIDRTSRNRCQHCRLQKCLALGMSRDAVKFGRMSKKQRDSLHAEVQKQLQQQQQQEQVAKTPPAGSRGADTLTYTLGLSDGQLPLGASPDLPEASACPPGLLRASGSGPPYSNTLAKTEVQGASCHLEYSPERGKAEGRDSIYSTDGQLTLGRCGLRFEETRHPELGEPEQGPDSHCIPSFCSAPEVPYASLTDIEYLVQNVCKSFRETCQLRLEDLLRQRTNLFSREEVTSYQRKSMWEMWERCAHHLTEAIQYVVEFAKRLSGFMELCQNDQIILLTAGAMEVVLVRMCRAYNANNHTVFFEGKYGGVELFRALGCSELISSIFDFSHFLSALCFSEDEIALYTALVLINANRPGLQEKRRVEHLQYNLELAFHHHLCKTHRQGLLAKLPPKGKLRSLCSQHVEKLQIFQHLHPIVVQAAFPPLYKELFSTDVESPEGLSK
Structure (SMILES),Potency,"activity change, negative = inhibition"
Cc1ccc(SCC(=O)Nc2ncc(C)s2)cc1,inactive,
Cn1c(CCNS(=O)(=O)c2ccc(F)cc2)nnc1SCc1cccnc1,inactive,
CC(=N\NC(=O)c1cc(Br)ccc1O)/C(=N/O)C(=O)Nc1ccccc1,7.94 µM (active),
Cc1cc(Cl)ccc1OCCCC(=O)NCc1ccccn1,inactive,
S=c1[nH]nc(-c2cccs2)n1/N=C/c1cn(-c2ccccc2)nc1-c1ccc(Cl)cc1,inactive,
O=C1CSC(=S)N1c1ccc(Cl)c(Cl)c1,inactive,
CCOCCCN(C)C1CCN(C(=O)c2oc3ccccc3c2NC(=O)COc2cccc(C)c2)CC1,inactive,
NS(=O)(=O)c1ccc(NC(=S)NC(=O)c2cccc(Br)c2)cc1,11.2 µM (active),
COc1cccc(NC(=O)CN(C)C(=O)c2ccccc2CCc2ccccc2)c1,inactive,
O=C(NCC(=O)N1CCN(c2ccccc2O)CC1)c1ccc2ccccc2c1,inactive,
CC(C)CN(CC(C)C)C(=O)CN1c2cccc3cccc(c23)S1(=O)=O,inactive,
CC(C)[C@@H](NC(=O)OC(C)(C)C)C(=O)NCC1CCC(C(=O)N[C@@H](Cc2ccccc2)C(=O)O)CC1 (stereo partly specified),inactive,
COc1ccc(O)c(/C=N/N=C/c2cccc([N+](=O)[O-])c2)c1,inactive,
COc1ccc(CC(=O)Nc2nc3n(n2)C(c2ccccc2)CC(=O)N3)cc1OC (stereo unspecified),inactive,
CSc1ncc(Cl)c(C(=O)Nc2cc(C)ccc2C)n1,inactive,
C/C(=N\NC(N)=S)c1cccnc1,inactive,
COc1cc(Nc2nc3ccc(Cl)cc3n3cnnc23)cc(OC)c1OC,inactive,
COc1ccc(NC(=O)c2cc(-c3ccc(C)cc3)on2)cc1,inactive,
O=C(Nn1cnnc1)c1cc(Cl)ccc1Cl,inactive,
CNC(=O)c1ccsc1NC(=O)c1ccc(S(=O)(=O)N2CCOCC2)cc1,inactive,
Cc1ccc(/C=C2/SC(=S)N(CCC(=O)NCCCN3CCOCC3)C2=O)cc1,inactive,
CCOc1ccc(-n2c(SCC(=O)OC)nc3sc4c(c3c2=O)CCN(C)C4)cc1,inactive,

Structure (SMILES),Potency,"activity change, negative = inhibition"
CC(=O)Nc1cccc(NC(=O)c2c(-c3ccccc3)noc2C)c1,inactive,
CC(=O)N1c2ccc(S(=O)(=O)N3CCC(C(=O)N4CCN(c5ccccc5)CC4)CC3)cc2CC1C (stereo unspecified),inactive,
CN(C(=O)CC1C(=O)NCCN1Cc1ccc(F)cc1Cl)C1CCCCC1 (stereo unspecified),11.2 µM (active),
Cc1ccc(S(=O)(=O)N(CC(O)CN2C(=O)NC(C)(C)C2=O)c2cccc([N+](=O)[O-])c2)cc1 (stereo unspecified),inactive,
COc1ccc2c(c1)C(NS(=O)(=O)OCC(Cl)(Cl)Cl)CCC2 (stereo unspecified),inactive,
CCS(=O)(=O)NCCc1ccc(OC)c(OC)c1,11.2 µM (active),
CCn1c(SCC(=O)NC2CCCC2)nnc1-c1ccoc1C,inactive,
COc1ccc(-c2csc3ncnc(N4CCN(S(=O)(=O)c5ccccc5C#N)CC4)c23)cc1,inactive,
Brc1ccccc1CN1CCC(Cc2ccccc2)CC1,inactive,
COc1cccc(C(=O)Nc2nnc(S(=O)(=O)N3CCCCC3)s2)c1,inactive,
COc1ccc(Cc2nc3ccc(C(=O)N4CCC(N(C)C)C4)cc3o2)cc1 (stereo unspecified),inactive,
CCCNC(=O)CCc1c(C)nc2c(c(C)nn2-c2ccccc2)c1C,inactive,
CC(=O)N1c2ccc(S(=O)(=O)N3CCCC(C(=O)Nc4cccc(Cl)c4)C3)cc2CC1C (stereo unspecified),inactive,
Cc1cccc(OCC(=O)Nc2ccccc2F)c1,inactive,
CCOC(=O)C1=C(C)NC(=O)NC1c1ccccc1 (stereo unspecified),inactive,
O=C(/C=C/c1ccc(Cl)cc1)NCCCn1ccnc1,inactive,
CC(=O)Nc1ccc(-c2nc3ccccc3o2)cc1,inactive,
COc1cccc(C(O)c2nc3ccccc3n2C)c1 (stereo unspecified),inactive,
O=C(NC1CCC(O)CC1)c1ccccc1OCc1ccc(F)cc1 (stereo unspecified),inactive,
CC(C)c1ccc(NC(=S)NC2CC3C=CC2C3)cc1 (stereo unspecified),3.55 µM (active),
O=C(NCc1ccco1)/C(=C\c1cccc([N+](=O)[O-])c1)NC(=O)c1ccco1,inactive,
O=S(=O)(NC1CCCCC1N1CCCCC1)c1ccc(Cl)cc1 (stereo unspecified),inactive,

Structure (SMILES),Potency,"activity change, negative = inhibition"
C=CCNC(=O)c1ccc2c3n(nc2c1)-c1ccc(C)cc1CO3,7.08 µM (active),
C[n+]1cc(-c2ccccc2)oc1-c1ccccc1,inactive,
Cc1c(C(=O)N2CCCC2)c(S(=O)(=O)NCC(C)c2ccccc2)c(C)n1C (stereo unspecified),inactive,
CCOC(=O)C1CCN(S(=O)(=O)c2ccc3c(c2)N(C(C)=O)CCO3)CC1,inactive,
COc1ccccc1N(CC(=O)N/N=C(\C)c1ccccc1O)S(=O)(=O)c1ccc(C)cc1,0.562 µM (active),
CN(C)S(=O)(=O)c1cccc(NC(=S)N/N=C/C(=O)c2ccccc2)c1,inactive,
O=C(Nc1cccnc1Cl)c1cc(-c2ccccc2O)on1,inactive,
O=C(NCCNc1ccc([N+](=O)[O-])cc1Cl)c1ccccc1F,,-13.1% [at 1.91 µM] (inactive)
Cc1cccc(C(=O)c2cccc(C)c2)c1,inactive,
Cc1ccc(NC(=S)N(CCN2CCCCC2)Cc2ccco2)cc1C,10 µM (active),
O=C(Oc1ccc(-c2nc(-c3ccccn3)no2)cc1)c1ccccc1,inactive,
CCOc1ccc(C(C(=O)NC2CCCC2)N(C(=O)c2snc(C(N)=O)c2N)C2CCCC2)cc1 (stereo unspecified),inactive,
COc1cc2ccccc2cc1C(=O)Nc1nc(C)c(C(C)=O)s1,inactive,
CCCn1c(=O)c(C(=O)Nc2cc(C)ccn2)c(O)c2ccccc21,inactive,
COc1ccc(CN(C)C(=S)Nc2ccc(Cl)cc2Cl)cc1,17.8 µM (active),
Cc1cccc(C(=O)N2CCC(c3nc4ccccc4s3)CC2)c1,inactive,
CC1=NN(C(=O)CCc2ccccc2O)C(O)(C(F)(F)F)C1 (stereo unspecified),8.91 µM (active),
COc1ccc(CCNC(=O)C2CCCN2C(=O)Nc2ccccc2)cc1OC (stereo unspecified),inactive,
CCOC(=O)N1CCC(N2Cc3cccc(C(=O)Nc4ccc(S(=O)(=O)N(CC)CC)cc4)c3C2=O)CC1,inactive,
N#Cc1c(-c2ccccc2)nc(SCc2cccc(C(F)(F)F)c2)[nH]c1=O,inactive,
CCN(CC)CC(=O)Nc1sc2c(c1C(=O)c1ccccc1C)CCC2,7.08 µM (active),
CC1CCN(C(=O)/C(=C\c2ccccc2F)NC(=O)c2ccccc2)CC1,inactive,

Structure (SMILES),Potency,"activity change, negative = inhibition"
COc1ccc(N(C)C(=O)C2CCN(S(=O)(=O)c3cccc4nsnc34)CC2)cc1,inactive,
CCOC(=O)c1sc(NC(=O)CCN2CCOCC2)c(C(=O)OCC)c1C,inactive,
O=C(NC1CCCCC1)c1ccc2c(=O)n(CC3CCCO3)c(=O)[nH]c2c1 (stereo unspecified),inactive,
CCN(CCn1cccn1)Cc1cn[nH]c1-c1ccc(OC)cc1F,inactive,
Cc1ccc(O)c(/C=N/NC(=O)COc2ccc3c(C)cc(=O)oc3c2)c1,2.51 µM (active),
Oc1ccc(/C=N/Nc2nc(-c3ccccc3F)nc3ccccc23)c(O)c1,10 µM (active),
CCc1ccc(NC(=O)CS(=O)CC(=O)N2CCN(c3ccccc3F)CC2)cc1 (stereo unspecified),inactive,
CCOC(=O)c1cccc(NS(=O)(=O)c2c(C(=O)N3CCCCCC3)c(C)n(C)c2C)c1,inactive,
Cc1ccc(S(=O)(=O)N2CCOCC2)cc1C(=O)NC(=S)N(Cc1ccccc1)C(C)C,1.26 µM (active),
Cc1cccc(NC(=O)NC2(C)CCS(=O)(=O)C2)c1 (stereo unspecified),inactive,
CCN1C(=NCCc2cccnc2)N[C@@H](c2ccccc2)C(C(=O)OC)=C1C,inactive,
COc1ccc(OC)c(-c2csc(-c3cccs3)n2)c1,inactive,
Cc1ccccc1Nc1nnc(C)c(=O)[nH]1,inactive,
COc1ccccc1OCCNCC(O)COc1cccc2[nH]c3ccccc3c12 (stereo unspecified),inactive and 1 µM (active),
Nc1nonc1-n1nnc(C(=O)N/N=C/c2cc(Br)ccc2O)c1CSC1=NCCS1,3.16 µM (active),
Cc1nnc(SCC(=O)NNC(=O)c2ccc(Cl)cc2)n1CC1CCCO1 (stereo unspecified),inactive,
CC(NCc1nc2ccccc2n1C)C12CC3CC(CC(C3)C1)C2 (stereo unspecified),5.01 µM (active),
COc1ccc(CNC(=O)C(c2ccc(O)cc2)N(Cc2ccco2)C(=O)c2snc(C(N)=O)c2N)cc1 (stereo unspecified),inactive,
Cc1cc(C(=O)N/N=C/c2ccc(O)c([N+](=O)[O-])c2)c(C)n1-c1ccc(F)cc1,inactive,
COCCN(C(=S)Nc1ccccc1OC)C1CCN(C(C)C)CC1,inactive,
Oc1c(Cl)cc(Cl)c(Cl)c1Cc1c(O)c(Cl)cc(Cl)c1Cl,5.62 µM (active),
Cc1cccc(OCC(=O)NCCNC(=O)c2cccnc2)c1,inactive,

Structure (SMILES),Potency,"activity change, negative = inhibition"
Cc1ccc(C(=O)N/N=C\c2cc(Br)c(Br)o2)cn1,11.2 µM (active),
COc1cc(C2/C(=C(\O)c3ccc4c(c3)CC(C)O4)C(=O)C(=O)N2c2nnc(C)s2)cc(OC)c1OC (stereo unspecified),inactive,
COCCCn1c(Cc2csc(Nc3cccc(Cl)c3)n2)nnc1SCC(=O)OC1CCCCC1,11.2 µM (active),
CCOc1cc(NC(=S)NCCCOC)c(OCC)cc1NC(=O)c1ccco1,20 µM (active),
CCOCCCN(C)C1CCN(C(=O)c2oc3ccccc3c2NC(=O)Cc2cccc([N+](=O)[O-])c2)CC1,inactive,
Cc1cccc(-n2c(C)cc(/C=N\NC(=O)c3cccs3)c2C)c1,10 µM (active),
COc1ccc(CC(=O)Nc2ccccc2NC(=O)c2ccco2)cc1OC,inactive,
CC(NC(=O)C(=O)Nc1nccs1)c1ccccc1 (stereo unspecified),inactive,
Cc1cccc(COc2ccccc2/C=N/Nc2ccc([N+](=O)[O-])cc2)c1,inactive,
O=C(NC1CCCCC1)c1cc([N+](=O)[O-])ccc1N1CCOCC1,inactive,
O=C(NCCOCc1ccc(Cl)cc1)c1ncn[nH]1,inactive,
CCc1nnc(NC(=O)C2CCCN2S(=O)(=O)c2ccccc2)s1 (stereo unspecified),inactive,
NC(=O)C1CCCN(CC(=O)N2CCN(c3ccccc3)CC2)C1 (stereo unspecified),inactive,
COc1ccc(CNc2nc3c(c(=O)[nH]c(=O)n3C)n2Cc2ccccc2)cc1,inactive,
O=C(C1CC(=O)N(c2ccc(F)cc2)C1)N1CCN(c2ccccc2)CC1 (stereo unspecified),inactive,
O=C(Cn1cnc2ccccc21)Nc1ccccc1-c1ccccc1,inactive,
COc1ccc(-c2c(-c3ccc(OC)cc3O)nc(C)nc2C(F)(F)F)cc1,inactive,
O=C(CCc1nnc(Cc2ccc3c(c2)OCO3)o1)NCCc1ccccc1Cl,inactive,
